Shown are actives, neighbours in structure and some others; about 2.9% of the full set was active somewhere.
POLK inh – inhibitors of human DNA polymerase kappa | purified Pol kappa, fluorescent DNA synthesis assay, 10 min | Potency, µM (series often up to 107 µM), for the others: top-dose activity, negative = inhibition, usual class: inhibitors | hit rate 0.53% among 400,000; further: potency means the concentration at half of the fitted maximal effect; on the % scale 0 is the no-effect control and ±100 the full control effect
Target sequence (Q9UBT6 whole entry, looked up): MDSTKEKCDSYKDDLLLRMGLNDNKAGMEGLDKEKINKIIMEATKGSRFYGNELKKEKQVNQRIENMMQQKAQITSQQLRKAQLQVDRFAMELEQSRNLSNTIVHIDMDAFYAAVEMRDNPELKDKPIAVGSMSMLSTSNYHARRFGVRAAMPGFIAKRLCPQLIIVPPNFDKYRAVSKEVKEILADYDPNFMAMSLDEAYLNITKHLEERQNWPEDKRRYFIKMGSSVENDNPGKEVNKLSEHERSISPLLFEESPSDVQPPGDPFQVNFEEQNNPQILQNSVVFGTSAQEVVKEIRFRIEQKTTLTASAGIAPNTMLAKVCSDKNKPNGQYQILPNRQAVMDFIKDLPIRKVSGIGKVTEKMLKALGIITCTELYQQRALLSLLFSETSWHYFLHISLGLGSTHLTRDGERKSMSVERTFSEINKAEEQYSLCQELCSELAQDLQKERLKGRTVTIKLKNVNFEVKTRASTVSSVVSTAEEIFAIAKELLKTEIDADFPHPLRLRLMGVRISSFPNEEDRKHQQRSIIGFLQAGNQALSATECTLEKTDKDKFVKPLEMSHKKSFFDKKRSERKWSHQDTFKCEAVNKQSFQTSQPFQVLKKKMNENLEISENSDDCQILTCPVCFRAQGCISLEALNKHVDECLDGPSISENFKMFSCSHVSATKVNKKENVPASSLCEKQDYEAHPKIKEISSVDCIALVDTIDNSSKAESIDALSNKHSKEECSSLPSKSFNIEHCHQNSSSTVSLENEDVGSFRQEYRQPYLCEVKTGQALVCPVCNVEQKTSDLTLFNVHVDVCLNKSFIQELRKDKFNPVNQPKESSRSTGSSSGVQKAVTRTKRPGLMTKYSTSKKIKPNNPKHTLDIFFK
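Here, compound and 10 nM enzyme are combined for 15 min at room temperature; adding 50 nM substrate (final) starts DNA synthesis, tracked by fluorescence at 0 and 10 min against buffer-only wells.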
12-LOX inh – inhibitors of human 12S-lipoxygenase ALOX12; hit rate 1.1% among 580,000; P18054; purified 12hLO, xylenol orange hydroperoxide absorbance; Potency, µM (highest dose often 108 µM), inactives show at the top dose activity change, negative = inhibition, actives largely listed as inhibitors; further: potency means the concentration at half of the fitted maximal effect; on the % scale 0 is the no-effect control and ±100 the full control effect
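Purified human 12hLO at 150 nM in 25 mM Hepes, 0.01% Triton X-100, pH 7.0, preincubated 15 min at room temperature with compound. Reaction started with 40 uM arachidonic acid, 30 min at room temperature. Hydroperoxide measured by Fe-xylenol orange, 573/405 nm absorbance ratio.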
POLI inh – blocks human DNA polymerase iota activity. Q9UNA4. Pol iota fluorescent replication assay, 10 min. Potency, µM (series often up to 115 µM), without a hit: at the top dose activity, negative = inhibition, most hits filed as inhibitors. hit rate 1% among 390,000. AID 588590; further: potency means the concentration at half of the fitted maximal effect
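Pol iota at 10 nM preincubated 15 min with compounds at room temperature; reaction started with fluorescent substrate, 50 nM final. Fluorescence read kinetically at 0 and 10 min; buffer-only wells as negative control.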
PI5P4Ka inh – blocks human PI5P4K alpha kinase activity; P48426; hit rate 1.2% among 330,000; max response, %; PI5P4Kalpha enzyme, ADP-Glo luminescence, 60 min; stronger effect = lower value; active means max response of -50% or lower; inconclusive means between -30% and -50%; inactive means -30% or higher; further: value at the top dose of about 77 µM; on the % scale 0 is the no-effect control and ±100 the full control effect
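Reactions run in 0.038 M HEPES pH 7.4, 0.28 mM EGTA, 0.1% CHAPS and 5% DMSO, with PI5P4Kalpha, substrate, compound and 5 microM ATP final, one hour at room temperature. Readout is ADP-Glo luminescence.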
POLB inh – DNA polymerase beta (human) inhibition. hit rate 1.3% among 340,000. Pol beta primer extension/strand displacement, fluorescence kinetic. Potency, µM (top dose mostly 114 µM), for the others: at the top dose activity change, negative = inhibition, hits mostly inhibitors; further: potency means the concentration at half of the fitted maximal effect; on the % scale 0 is the no-effect control and ±100 the full control effect
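Pol beta (10 nM) and compounds were preincubated 15 min at room temperature, then 50 nM substrate (final) started primer extension/strand displacement. Reads were taken at 0 and 10 min; concentration-response data were fitted to a four-parameter Hill equation.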
Pol eta inh – blocks human DNA polymerase eta activity; Q9Y253; recombinant Pol eta, fluorescent DNA replication assay; Potency, µM (titrated, usually from 114 µM), for inactives: at the highest dose activity change, negative = inhibition, hits mostly inhibitors; hit rate 1.2% among 390,000; further: potency means the concentration at half of the fitted maximal effect; on the % scale 0 is the no-effect control and ±100 the full control effect
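Fluorescent replication assay: 50 nM final substrate added after a 15 min room-temperature compound preincubation with 10 nM enzyme. Signal taken at 0 min and again at 10 min.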
Active calls of the source: *; i = inactive; ? = inconclusive; . = no result given; [ ] = remark or other dose. Unless noted, the call rests on the fitted dose curve; in most records, active means well fitted inhibition curve with a large enough effect; inconclusive means small, poorly fitted or top-dose-only effect, or another doubt; inactive means no such curve, though single readings can be large or run the other way.

SMILES	POLK inh	12-LOX inh	POLI inh	PI5P4Ka inh	POLB inh	Pol eta inh
COc1ccc(CNC(=O)Nc2cc(C)cc(C)c2)cc1	-1%	10%	20%	5	32µM*	-1%
COc1cc(C(=O)Nc2nnc(-c3sccc3C)s2)cc(OC)c1OC	-7%	0%	-9%	-6	0%	13µM*
NNC(=O)c1cccc([N+](=O)[O-])c1	.	5%	.	.	.	.
O=C(Nc1ccc2oc(-c3cccnc3)nc2c1)c1ccc2c(c1)OCCO2	?	-22%	?	-8	14µM*	?
CC1CCN(c2ccc(C(=O)O)cc2N)CC1	-17%	0%	?	?	?	18µM*
Cc1c(C)c2ccc(OCC(=O)Nc3ccc(S(N)(=O)=O)cc3)c(C)c2oc1=O	?	-8%	?	-3	32µM*	?
CCc1ccc(OCc2ccc(C(=O)O)o2)cc1	-28%	-2%	19%	-1	26%	-14%
CCOC(CCNC(=O)CCC(=O)Nc1ccc2nc(N3CCN(C)CC3)cc(C)c2c1)OCC	2%	412%	9%	-1	71%	1%
CC1(C)CC(=O)C2=C(C1)OC(N)=C(C#N)C2c1cc2c(cc1[N+](=O)[O-])OCO2 (centres undefined)	-31%	?	?	-80*	-16%	?
COc1ccc(OCC(=O)N/N=C2\CCCCc3ccccc32)cc1	-14%	9%	30%	-63*	6%	5%
COc1ccc(-c2cc(=O)c3c(C)cc(O)cc3o2)cc1	?	?	20µM*	-3	.	?
COc1ccc(CNC(=O)COC(=O)c2cc(C)nc3ccccc23)cc1	-10%	-60%	16%	-10	.	1%
C#CCOCCOCCOCCNc1nc(N2CCN(C(=O)[C@H]([C@@H](C)CC)n3cc(CCCN=C(N)N)nn3)CC2)nc(N2CCN(C(=O)[C@H]([C@@H](C)CC)n3cc(CCC(=O)O)nn3)CC2)n1	3%	10µM*	18%	0	.	-17%
COc1ccc(N=C2S[C@H]3[C@H]([C@@H](O)[C@H](O)C[C@@H]3C(N)=O)N2Cc2ccc(F)cc2)cc1	.	52%	.	.	.	.
COC(=O)CCCC1=CC2=CC(=O)C(C)(OC(=O)c3cccs3)C(=O)C2=CN1CCc1c[nH]c2ccccc12 (centres undefined)	?	1%	50µM*	-29	-15%	-4%
CC(=O)C1=C(O)C2(C)c3c(O)c(C)c(O)c(C(C)=O)c3OC2CC1=O (centres undefined)	.	32µM*	.	-22	.	-6%
COc1cc([N+](=O)[O-])ccc1-c1ccc(/C=C2\C(=O)ON=C2c2ccccc2)o1	-28%	?	?	-23	.	79µM*
O=C(COc1ccc2ccccc2c1)NNC(=O)Nc1ccccc1F	-11%	11%	79µM*	-11	35µM*	?
Oc1ccc(N=Cc2ccc(OCc3ccccc3)cc2)cc1	-22%	103%	?	?	2%	22µM*
Cc1ccc(N2CC(C(=O)Nc3ccc(S(=O)(=O)Nc4nccs4)cc3)CC2=O)cc1C (centres undefined)	-17%	-16%	22%	-3	23%	-5%
O=C1C=C(Nc2cccnc2)c2ccccc2C1=O	-14%	?	50µM*	3	.	32µM*
Cc1ccc(C2=C(O)C(=O)C(c3ccc(C)cc3)=C(O)C2=O)cc1	-7%	1.1µM*	3%	6	.	9%
CCCn1c(C)nc2c(c1=O)c1nc3ccccc3nc1n2CCC1=CCCCC1	-2%	-18%	8%	12	1%	-16%
COc1ccc(-c2cc(-c3ccccc3)c(C#N)c(SCC(=O)O)n2)cc1	1%	159%	-14%	4	.	-14%
Cc1ccc(-n2ncc3c(NCCC4=CCCCC4)ncnc32)cc1	-13%[60.1 µM]	13µM*	2%	.	10%	-22%
SMILES	POLK inh	12-LOX inh	POLI inh	PI5P4Ka inh	POLB inh	Pol eta inh
O=[N+]([O-])c1cc([N+](=O)[O-])c2nonc2c1Nc1ccc(O)cc1	-24%	-16%	2.5µM*	?	14%	10%
COc1ccc(S(=O)(=O)/N=C2/NC(=O)/C(=C\c3ccco3)S2)cc1	?	40µM*	?	-18	25µM*	18µM*
COc1ccccc1/C=C/c1nc(C#N)c(NCCCN(C)C)o1	.	0%	.	.	.	.
CCCn1cnc2c1c(=O)n(Cc1csc(C(C)C)n1)c(=O)n2C	.	43%	.	.	.	.
O=C(N/N=C/c1c(Cl)cccc1Cl)c1cccs1	.	2%	.	.	.	.
CCC(C(=O)NCc1ccco1)n1nc(-c2ccc(OC)cc2)ccc1=O (centres undefined)	?	50%	?	?	45µM*	?
Cc1ccc(NC2=C(NC(=O)c3ccccc3)C(=O)c3ccccc3C2=O)cc1Cl	5%	?	?	-52*	9%	-18%
